Compound activity as filed in PubChem.
HTR5A ag: activates human HTR5A in OPRM1-OPRD1 agonist counter-screen; P47898; HTR5A agonist assay, luminescence, cell-based; activation, % at 9.3 µM; actives 0.61% (n = 340,000); AID 504692; in the data active = activation mostly above about 9.5%, no sharp cut-off; inactive = mostly below about 7.6%
HTR5A inv ag: counter-screen for OPRM1-OPRD1 inverse agonists: human HTR5A inverse agonism. inhibition, % at 9.3 µM. actives 0.083% (n = 340,000). P47898. HTR5A cell line, luminescence; in the data active = inhibition mostly above about 23%, no sharp cut-off; inactive = mostly below about 18%
OPRM1-OPRD1 inv: inverse agonists of human mu-delta opioid receptor heterodimerization; P35372+P41143; cell-based MOR-DOR heterodimer luminescence, inverse agonism; actives 0.21% (n = 340,000); inhibition, % at 9.3 µM; in the data active = inhibition above about 22%, passing the limit was not always enough
MOR-DOR ag: OPRM1-OPRD1 heterodimerization agonism; P35372+P41143; cells, luminescence; activation, % at 9.3 µM; actives 0.3% (n = 340,000)
MOR-DOR ag conf: OPRM1-OPRD1 heterodimer agonism, confirmation. shares compounds with MOR-DOR ag. cells, MOR-DOR heterodimerization, luminescence complementation. activation, % at 9.3 µM. actives 45% (n = 830). AID 504904
HTR5A ag ctr2: activates human HTR5A in OPRM1-OPRD1 agonist counter-screen. shares compounds with MOR-DOR ag. HTR5A agonist counterscreen, cell luminescence. activation, % at 9.3 µM. actives 8% (n = 830); in the data active = activation above about 17%
Large screens that a line does not name were inactive (follow-up assays come after a bar, where shown). Only some compounds are listed: those with a hit (about 1.1% of all), similar ones and a draw of the others. Cut-off read from the data, not from the text of the source, unless noted: active = activation above about 18%; inactive = the rest.

O=C(Nc1ccncc1)c1cc(-c2cccc(Br)c2)nc2ccccc12	HTR5A ag 26, MOR-DOR ag 52 | MOR-DOR ag conf inactive | HTR5A ag ctr2 inactive
Cc1cc(NC(=O)CN2CCN(S(=O)(=O)c3ccc4ccccc4c3)CC2)no1	HTR5A ag 10
Cc1ccc(/C=N\NC(=O)c2cc(OCC(F)(F)F)ccc2OCC(F)(F)F)cc1	HTR5A ag 15, MOR-DOR ag 28
COc1ccc2c(Cl)c(-c3nnc(SCC(=O)c4ccccc4)n3C)sc2c1	MOR-DOR ag 325 | MOR-DOR ag conf 372 | HTR5A ag ctr2 inactive
CN(C)C(CNC(=O)/C=C/c1cccc(Cl)c1)c1ccccc1 (stereo not given)	MOR-DOR ag 275.5 | MOR-DOR ag conf inactive | HTR5A ag ctr2 inactive
O=P(CCCCCCCCCP(=O)(c1ccccc1)c1ccccc1)(c1ccccc1)c1ccccc1	MOR-DOR ag 21.5 | MOR-DOR ag conf inactive | HTR5A ag ctr2 inactive
CN1CCC(CC(C(=O)N2CCCC2)(c2ccccc2)c2ccccc2)C1 (stereo not given)	MOR-DOR ag 63.2 | MOR-DOR ag conf inactive | HTR5A ag ctr2 inactive
O=C(CN1C(=O)CCSc2ccc(S(=O)(=O)N3CCOCC3)cc21)Nc1ccccc1Cl	none
CSc1ccccc1NC(=O)COC(=O)CCC(=O)c1ccc(F)cc1	HTR5A ag 8.4
COCc1c(C(=O)OCC(=O)NCCc2ccc(S(N)(=O)=O)cc2)oc2ccccc12	none
CC(C)(C)c1cc(C(=O)NNC(=O)Nc2cccc(Cl)c2)n(Cc2ccccc2)n1	MOR-DOR ag 25 | MOR-DOR ag conf inactive | HTR5A ag ctr2 inactive
COc1ccccc1N1CCN(C(=O)c2c(-c3c(F)cccc3Cl)noc2C)CC1	none
CC(C)CNC(=O)COC(=O)c1c2c(nc3ccccc13)/C(=C\c1cccs1)CC2	MOR-DOR ag 21
CCOc1ccc(CN(C)C(=O)CN2C(=O)NC(c3ccccc3)(c3ccccc3)C2=O)cc1	none
CCn1cc(CN2CCC(n3nccc3NC(=O)CCc3ccccc3)CC2)cn1	MOR-DOR ag 30.9 | MOR-DOR ag conf inactive | HTR5A ag ctr2 inactive
CCOc1ccc(/C=N/NC(=O)CC(=O)Nc2ccc(Cl)c(Cl)c2)cc1	MOR-DOR ag 21 | MOR-DOR ag conf inactive | HTR5A ag ctr2 inactive
CCN(CC(=O)Nc1c(F)cccc1F)C(=O)C1CC(=O)N(CCc2ccc(OC)c(OC)c2)C1 (stereo not given)	none
CC(NC(=O)c1ccc2ccccc2n1)c1ccccc1 (stereo not given)	none
COC(=O)c1ccc([C@H]2C=C(C(=O)O)O[C@@H](OCc3ccc(CO)cc3)C2)cc1	none
Cc1oc2c(c1C(=O)c1ccccc1)C(=O)C(=O)c1ccccc1-2	MOR-DOR ag 18 | MOR-DOR ag conf 21 | HTR5A ag ctr2 inactive
Cc1ccc2nccc(C(=O)N3CCCC(Nc4ccc(F)cc4)C3)c2c1 (stereo not given)	none
COc1ccc2sc(N(CCCN(C)C)C(=O)c3ccc(S(=O)(=O)N4CCc5ccccc5C4)cc3)nc2c1	HTR5A ag 14, MOR-DOR ag 23
CC(OC(=O)c1ccc2ncsc2c1)C(=O)Nc1cccc(Cl)c1 (stereo not given)	none
CC1(C)CC2(CCO1)C(Nc1ccccc1)=NC(=S)N2CC(N)=O (stereo not given)	none
O=C(O)CCC(=O)N1N=C(c2ccccc2)CC1c1ccc2c(c1)OCO2 (stereo not given)	none
CC(=O)N1CCN(Cc2nc3cc(NC(=O)c4cccs4)ccc3n2C)CC1	none
O=C(NCc1ccco1)c1cc2n(n1)C(C(F)(F)F)CC(c1ccc(Br)cc1)N2 (stereo not given)	MOR-DOR ag 19.2 | MOR-DOR ag conf inactive | HTR5A ag ctr2 inactive
O=C(CCN1CCN(Cc2ccccc2)CC1)Nc1ccccc1Cl	none
C/C(=N/NC(=O)c1ccc(C)nc1)c1ccc2c(c1)CCCC2	none
Cc1c(CN2CCC(n3nccc3NC(=O)C3CC3)CC2)[nH]c2ccccc12	MOR-DOR ag 45 | MOR-DOR ag conf inactive | HTR5A ag ctr2 31
CC(=O)c1nc(N2C(=O)CC(Cc3ccccc3)C2=O)sc1C (stereo not given)	none
COc1ccc(F)cc1CN1CCN(C(=O)CCC(=O)Nc2nnc(C(C)C)s2)CC1	MOR-DOR ag 25 | MOR-DOR ag conf 25 | HTR5A ag ctr2 inactive
CC(=O)n1cc(/C=N/NC(=O)c2ccccc2O)c2ccccc21	none
O=C(Nc1ccccc1N1CCOCC1)c1ccc2nc[nH]c2c1	MOR-DOR ag 19 | MOR-DOR ag conf inactive | HTR5A ag ctr2 inactive
COc1ccc(NC(=O)CC2C(=O)N(C)C(=S)N2Cc2ccc3c(c2)OCO3)cc1 (stereo not given)	none
CCOC(=O)C(C)Oc1cccc2c(=O)n(CC(=O)Nc3ccc4c(c3)OCCO4)ccc12 (stereo not given)	none
Cc1cc2[nH]c3c4ccccc4nc(C)c3c2cc1C	MOR-DOR ag 35 | MOR-DOR ag conf 68 | HTR5A ag ctr2 inactive
C=C(C)CN=C1NN=C(c2cc(C)n(-c3ccc(C)cc3)c2C)CS1	none
CN(Cc1ccccc1F)C(=O)c1cccc(NC(=O)CC2SC(N3CCCCC3)=NC2=O)c1 (stereo not given)	none
COC(=O)NCC(c1ccc2c(c1)OCO2)N1CCN(c2ccccc2)CC1 (stereo not given)	MOR-DOR ag 217 | MOR-DOR ag conf 193 | HTR5A ag ctr2 inactive
COc1ccc(NC(=O)CN2CCc3ccccc3C2)cc1S(=O)(=O)N1CCOCC1	MOR-DOR ag 51 | MOR-DOR ag conf inactive | HTR5A ag ctr2 inactive
CCCCNC(=S)N(CCN(C)C)Cc1cc2cc3c(cc2[nH]c1=O)OCCO3	none
COc1ccccc1CN1CCCC(CN(CCN(C)C)C(=O)C2CCCC2)C1 (stereo not given)	none
CCCn1ncc(CN2CCC(n3nccc3NC(=O)CCc3ccccc3)CC2)c1C	MOR-DOR ag 222.8 | MOR-DOR ag conf inactive | HTR5A ag ctr2 inactive
Cc1cc(-c2nn(-c3ccccc3F)cc2CN2CCN(c3ccccn3)CC2)c(C)s1	MOR-DOR ag 28 | MOR-DOR ag conf inactive | HTR5A ag ctr2 inactive
CN(Cc1ccccc1OCCO)CC1CCCN(CCc2ccc(Cl)cc2)C1 (stereo not given)	none
COC(=O)c1[nH]c2ccc(F)cc2c1NC(=O)Nc1ccc(OC)cc1	MOR-DOR ag 22.9 | MOR-DOR ag conf inactive | HTR5A ag ctr2 inactive
Cc1cc(Cl)ccc1Oc1ncc(CN2CCN(c3ccccc3)CC2)s1	none
Cc1ccc(NC(=O)CSc2nc3c([nH]c4ccccc43)c(=O)n2C)cc1	MOR-DOR ag 31.1 | MOR-DOR ag conf inactive | HTR5A ag ctr2 inactive
COC(=O)C1=C(C)N(Cc2ccccc2)C(=NCc2cccc(C(F)(F)F)c2)N[C@H]1c1cccc(F)c1	MOR-DOR ag 23 | MOR-DOR ag conf inactive | HTR5A ag ctr2 21
